Experimental data published in PubChem BioAssay.
This is one part of the list. Activity calls are given as the source filed them.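 How the source made its calls, unless noted: active means at 20 µM dose, 40% or more inhibition averaged across four replicates; inactive means the rest.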

How the values were obtained:
[1] = Peg3 promoter reporter inhibitors, retest, confirmation, cell-based, HeLa, luciferase reporter, single concentration (AID 602417); conditions: HeLa PEG-Prom luciferase reporter, luminescence, overnight; at 20 µM; stronger effect = higher value
PEG-3 [2] = target: PEG-3 (UniProt Q6IN02); test: Peg3 promoter luciferase inhibitors, potency, dose response, cell-based, HeLa, CREF/GAPDH counter-screen panel (AID 624167); conditions: CREF/GAPDH counter-screens; HeLa PEG-Prom luciferase reporter, overnight, run 1, dose range 1, at 100 µM (top of the series) unless noted
Chain of PEG-3 (Q6IN02 whole entry, looked up): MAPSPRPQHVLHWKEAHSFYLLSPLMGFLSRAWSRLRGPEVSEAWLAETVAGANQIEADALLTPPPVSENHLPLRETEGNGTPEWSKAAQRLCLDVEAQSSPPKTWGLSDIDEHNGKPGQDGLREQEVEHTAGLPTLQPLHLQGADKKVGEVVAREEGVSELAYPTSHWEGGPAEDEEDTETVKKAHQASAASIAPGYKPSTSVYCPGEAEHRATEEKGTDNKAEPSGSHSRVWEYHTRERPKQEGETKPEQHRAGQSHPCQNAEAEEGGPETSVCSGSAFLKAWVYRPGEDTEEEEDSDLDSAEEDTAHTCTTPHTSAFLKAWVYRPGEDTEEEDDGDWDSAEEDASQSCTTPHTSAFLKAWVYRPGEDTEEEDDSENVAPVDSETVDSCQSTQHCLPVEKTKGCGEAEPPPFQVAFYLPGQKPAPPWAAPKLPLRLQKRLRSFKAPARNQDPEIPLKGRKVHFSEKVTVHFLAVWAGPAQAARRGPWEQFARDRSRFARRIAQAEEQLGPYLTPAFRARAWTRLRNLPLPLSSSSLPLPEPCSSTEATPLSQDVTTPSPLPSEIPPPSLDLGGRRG

PEG-3 [3] = target: PEG-3 (UniProt Q6IN02); test: as above; conditions: CREF/GAPDH counter-screens; HeLa PEG-Prom luciferase reporter, overnight, run 2, dose range 1, at 100 µM (top of the series) unless noted
[4] = target: Tumor necrosis factor receptor superfamily member 10B (Homo sapiens) (UniProt O14763); test: caspase-8 TRAIL sensitization, hit retest, confirmation, cell-based, NB7+caspase-8, with/without TRAIL, luminescence panel (AID 651596; in the data active means activity above about 50%); conditions: NB7 neuroblastoma + caspase-8, TRAIL sensitization, luminescence viability, with TRAIL, mean of runs, at 10 µM, stronger effect = higher value
Chain of Tumor necrosis factor receptor superfamily member 10B (Homo sapiens) (O14763 whole entry, looked up): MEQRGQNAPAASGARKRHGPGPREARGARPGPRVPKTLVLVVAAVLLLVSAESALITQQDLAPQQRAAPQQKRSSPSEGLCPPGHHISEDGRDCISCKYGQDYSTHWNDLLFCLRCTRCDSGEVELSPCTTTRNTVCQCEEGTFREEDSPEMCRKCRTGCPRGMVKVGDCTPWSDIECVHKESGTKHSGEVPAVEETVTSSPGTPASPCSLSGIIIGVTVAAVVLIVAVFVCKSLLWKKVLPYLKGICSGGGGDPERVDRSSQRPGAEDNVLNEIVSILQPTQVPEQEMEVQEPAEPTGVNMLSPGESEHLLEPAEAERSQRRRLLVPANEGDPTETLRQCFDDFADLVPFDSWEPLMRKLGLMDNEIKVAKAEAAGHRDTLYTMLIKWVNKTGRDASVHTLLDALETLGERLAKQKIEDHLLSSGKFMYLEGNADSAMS

[5] = as above; conditions: NB7 neuroblastoma + caspase-8, without TRAIL, luminescence viability, without TRAIL, mean of runs, at 10 µM
[6] = target: Tumor necrosis factor receptor superfamily member 10B (Homo sapiens) (UniProt O14763); test: TRAIL sensitizers in caspase-8 expressing neuroblastoma cells, dose response, NB7 cells plus caspase-8, luminescence, panel (AID 652002); conditions: NB7 neuroblastoma +caspase-8, TRAIL sensitization, luminescence viability, NB7+Caspase-8, with TRAIL, run 1; at 12.5 µM (top of the series)
[7] = target: Tumor necrosis factor receptor superfamily member 10B (Homo sapiens) (UniProt O14763); test: as above; conditions: NB7 neuroblastoma +caspase-8, TRAIL sensitization, luminescence viability, NB7+Caspase-8, with TRAIL, run 2; at 12.5 µM (top of the series)
[8] = as above; conditions: NB7 neuroblastoma +caspase-8, no TRAIL, compound-alone cytotoxicity counter-screen, luminescence viability, NB7+Caspase-8, run 1; at 12.5 µM (top of the series) unless noted
[9] = as above; conditions: NB7 neuroblastoma +caspase-8, no TRAIL, compound-alone cytotoxicity counter-screen, luminescence viability, NB7+Caspase-8, run 2; at 12.5 µM (top of the series) unless noted
[10] = inhibitors of PAF-induced NF-kB signaling, retest, confirmation, cell-based, GFP fluorescence, single concentration (AID 602472; in the data active means inhibition above about 40%;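 further: stimulus PAF is a Pseudomonas aeruginosa filtrate and not platelet activating factor; plate controls were DMSO wells with stimulus for no effect and unstimulated DMSO wells for full effect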); conditions: KKLEB CF airway cells, overnight, at 5 µM, stronger effect = higher value
[11] = inhibitors of PAF-induced NFkB signaling in CF airway cells, dose response, cell-based, uHTS hits, panel, cytotoxicity readout (AID 624344); conditions: CF bronchial epithelial cells, PAF-induced NFkB reporter inhibition, with PAF, run 1; at 79 µM (top of the series) unless noted
[12] = as above; conditions: CF bronchial epithelial cells, PAF-induced NFkB reporter inhibition, with PAF, run 2; at 79 µM (top of the series) unless noted
Rat fibroblasts (CREF) [13] = test: Peg3 promoter luciferase inhibitors, potency, dose response, cell-based, HeLa, CREF/GAPDH counter-screen panel (AID 624167); conditions: CREF/GAPDH counter-screens; run 1, dose range 1, at 100 µM (top of the series)
Rat fibroblasts (CREF) [14] = test: as above; conditions: CREF/GAPDH counter-screens; run 2, dose range 1, at 100 µM (top of the series)
[15] = HIF-2a reporter inhibitor retest, confirmation, luminescence, 786-0 RCC cells (AID 651580;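 active means mean inhibition across four replicates of at least 40 percent at the single tested concentration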); conditions: HIF-2a luciferase reporter luminescence, overnight, at 18.8 µM, stronger effect = higher value
[16] = HIF-1a luciferase reporter signal reduction – MiaPaCa-2 cells, single concentration, counter-screen for HIF-2a inhibitor project, confirmation (AID 651589;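 active means mean inhibition of the reporter signal across four replicates at the single tested dose of 50% or more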); conditions: MiaPaCa-2 HIF-1a luciferase reporter, desferoxamine, overnight; at 18.8 µM; stronger effect = higher value

Question: For `COc1ccc2sc(-c3ccc(S(C)(=O)=O)cc3)c(C#Cc3cncn3C)c2c1`, which inhibition [1] is on record?
Answer: Its inhibition is 51.8% (active).

Question: And the inhibition (PEG-3 [2])?
Answer: Its inhibition is -25.4%.

Question: What about the inhibition (PEG-3 [3]) of the same compound?
Answer: The inhibition was 60.8% [run 2, dose range 1, at 50 µM].

Question: And the activity [4]?
Answer: The activity was 66.7%.

Question: What about the activity [5] of the same compound?
Answer: Its activity is 34.3%.

Question: And the activity, % sensitization [6]?
Answer: The activity, % sensitization was 13.3%.

Question: And the activity, % sensitization [7]?
Answer: The activity, % sensitization was 10.2%.

Question: What about the activity, % sensitization [8] of the same compound?
Answer: The activity, % sensitization was -20.9%.

Question: And the activity, % sensitization [9]?
Answer: Its activity, % sensitization is -2.18%.

Question: With `COc1ccc(-c2cc(C(=O)N(C)Cc3ccc(OC)c(OC)c3OC)c3ccccc3n2)cc1OC` as the compound, how does the inhibition [1] read?
Answer: The inhibition was 60.4% (active).

Question: And the inhibition (PEG-3 [2])?
Answer: Its inhibition is 68.7%.

Question: What about the inhibition (PEG-3 [3]) of the same compound?
Answer: The inhibition was 72.5%.

Question: Which inhibition [1] does the source give for `Cc1nc(SCC(=O)Nc2cc(C)on2)c2c(C)c(C)sc2n1` here?
Answer: Its inhibition is 33.6% (inactive).

Question: What does the source list for `COc1ccc(CN(C)C(=O)c2cc(-c3ccc(C)cc3C)nc3ccccc23)c(OC)c1OC`?
Answer: inhibition [1]: 75.2% (active); inhibition [10]: 61.6% (active); inhibition (PEG-3 [2]): 102%; inhibition (PEG-3 [3]): 102%; inhibition [11]: 103%; inhibition [12]: 111%

Question: What does the source list for `CN(Cc1ccccc1F)C(=O)C(Cc1ccccc1)NC(=O)c1ccccc1` (stereo unspecified)?
Answer: inhibition [1]: 48.7% (active); inhibition (PEG-3 [2]): 98.9%; inhibition (PEG-3 [3]): 95.1%

Question: For `Cc1nnc(SCC(=O)N2c3ccccc3C(C)(c3ccc(Cl)cc3)CC2(C)C)s1` (stereo unspecified), which inhibition [1] is on record?
Answer: The inhibition was 38.4% (inactive).

Question: Which inhibition [1] does the source give for `CCN1CCN(c2nc(Nc3cc(OC)ccc3OC)nc(Nc3cc(OC)ccc3OC)n2)CC1` here?
Answer: The inhibition was 70% (active).

Question: What about the inhibition (PEG-3 [2]) of the same compound?
Answer: Its inhibition is 47.9%.

Question: And the inhibition (PEG-3 [3])?
Answer: Its inhibition is 53.1%.

Question: For `Cc1ccc(C)c(S(=O)(=O)N2CCN(c3ncnc4sccc34)CC2)c1`, which inhibition [1] is on record?
Answer: The inhibition was 69.5% (active).

Question: What about the inhibition (PEG-3 [2]) of the same compound?
Answer: Its inhibition is 90.1%.

Question: What about the inhibition (PEG-3 [3]) of the same compound?
Answer: Its inhibition is 91.3%.

Question: What about the inhibition (Rat fibroblasts (CREF) [13]) of the same compound?
Answer: Its inhibition is 13.9%.

Question: What about the inhibition (Rat fibroblasts (CREF) [14]) of the same compound?
Answer: Its inhibition is 74.8%.

Question: What about the activity [4] of the same compound?
Answer: The activity was 68.5%.

Question: And the activity [5]?
Answer: Its activity is 69%.

Question: With `NS(=O)(=O)c1ccc(N=Nc2c(O)[nH]c3ccc(Br)cc23)cc1` as the compound, how does the inhibition [1] read?
Answer: The inhibition was 0.42% (inactive).

Question: Which inhibition [1] does the source give for `Cc1ccc(OCC(=O)c2cc(C)n(Cc3ccco3)c2C)c([N+](=O)[O-])n1` here?
Answer: The inhibition was 71.5% (active).

Question: And the inhibition [15]?
Answer: The inhibition was 64.6% (active).

Question: And the inhibition [16]?
Answer: Its inhibition is 82.9% (active).

Question: What about the inhibition (PEG-3 [2]) of the same compound?
Answer: The inhibition was 58%.

Question: And the inhibition (PEG-3 [3])?
Answer: The inhibition was 62.9%.

Question: What about the inhibition (Rat fibroblasts (CREF) [13]) of the same compound?
Answer: The inhibition was -20.4%.

Question: What about the inhibition (Rat fibroblasts (CREF) [14]) of the same compound?
Answer: Its inhibition is -12.2%.

Question: For `Oc1ccc2ccccc2c1N=Nc1nccs1`, which inhibition [1] is on record?
Answer: Its inhibition is 82.7% (active).

Question: Which inhibition [1] does the source give for `C=CC[C@@H](CC(=O)N[C@@H](CO)Cc1ccccc1)C(=O)N[C@H](COC(=O)[C@H](CC=C)CC(=O)OC(C)(C)C)Cc1ccccc1` here?
Answer: Its inhibition is 6.88% (inactive).

Question: What does the source list for `Cc1cccc2sc(N(CCCN(C)C)C(=O)CCS(=O)(=O)c3ccccc3)nc12`?
Answer: inhibition [15]: 22.5% (inactive); inhibition [16]: 98.9% (active)

Question: For `CCOC(=O)C(=Cc1ccccc1)C(=O)c1ccccc1`, which inhibition [10] is on record?
Answer: Its inhibition is -122% (inactive).

Question: And the inhibition [15]?
Answer: Its inhibition is 97.2% (active).

Question: And the inhibition [16]?
Answer: Its inhibition is 108% (active).

Question: For `Cc1nn(-c2ccccc2)c(Cl)c1/C=N/NC(=O)c1nn(C)cc1[N+](=O)[O-]`, which inhibition [10] is on record?
Answer: The inhibition was 14.2% (inactive).

Question: And the activity [4]?
Answer: The activity was 40.9%.

Question: What about the activity [5] of the same compound?
Answer: Its activity is 46.5%.
